Screening data deposited in PubChem BioAssay by several laboratories.
The list is not random: actives were taken first. Their share in the collection is about 7.8%.
Cav3 T inh: inhibitors of human Cav3.2 T-type calcium channel; O95180; Cav3.2-expressing cells, Fluo-4 calcium fluorescence FDSS; hits give low values; B-score at 10 µM; 4% of 100,000 active; AID 449739;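 active = single-dose well whose peak fluorescence ratio is a statistical outlier from its plate by either plate-standardised score or position-corrected B-score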
sEH act: activators of human soluble epoxide hydrolase. 0.04% of 91,000 active. purified human sEH enzymatic activity, activator screen. P34913. activation, % at 2 µM; in the data active = activation above about 37%
Target sequence (P34913 whole entry, looked up): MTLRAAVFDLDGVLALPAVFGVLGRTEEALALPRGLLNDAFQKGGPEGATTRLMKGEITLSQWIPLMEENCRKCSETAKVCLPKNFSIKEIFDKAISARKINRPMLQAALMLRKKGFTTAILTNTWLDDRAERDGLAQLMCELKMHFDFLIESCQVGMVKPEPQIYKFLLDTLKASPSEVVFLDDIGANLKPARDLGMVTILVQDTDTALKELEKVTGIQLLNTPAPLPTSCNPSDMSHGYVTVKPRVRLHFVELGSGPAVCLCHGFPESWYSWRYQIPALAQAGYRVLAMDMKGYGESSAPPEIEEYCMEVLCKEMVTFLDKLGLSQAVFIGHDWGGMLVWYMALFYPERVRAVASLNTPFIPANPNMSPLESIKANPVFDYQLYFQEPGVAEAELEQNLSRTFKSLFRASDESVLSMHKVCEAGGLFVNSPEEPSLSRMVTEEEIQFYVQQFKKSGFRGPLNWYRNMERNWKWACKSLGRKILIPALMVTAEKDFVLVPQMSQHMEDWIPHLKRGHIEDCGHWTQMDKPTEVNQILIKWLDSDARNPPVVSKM
PostGolgi yeast: growth inhibition of a yeast mutant, post-Golgi transport screen; post-Golgi transport phenotypic cell assay; inhibition, % at 10 µM; 0.9% of 98,000 active; AID 739;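 note: yeast cells grown in 1536-well plates; yeast grown about 18 h at 30C before absorbance read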
PostGolgi ctrl: inhibits growth of the yeast control strain; efflux-deficient yeast background strain, growth absorbance A615, 16 h; inhibition, % at 10 µM; 5% of 98,000 active; AID 738
sEH inh: inhibitors of human soluble epoxide hydrolase; recombinant human sEH enzymatic activity assay; 0.34% of 91,000 active; P34913; inhibition, % at 2 µM; in the data active = inhibition above about 80%
The depositor's hits bear a star; / = no result shown. Cut-off read from the data, not from the text of the source, unless noted: active = inhibition above about 30%; inactive = the rest.

SMILES	Cav3 T inh	sEH act	PostGolgi yeast	PostGolgi ctrl	sEH inh
Cc1cc(C)nc(SC2=CS(=O)(=O)c3ccccc32)n1	0.26	-3	-4	3	6
CC(C)C1C(c2ccccc2)N(C)C(c2ccccc2)CC1(O)c1ccccc1 (stereo not given)	-4.5	-3	-11	33*	4
CN(CC(=O)Nn1cnnc1)S(=O)(=O)c1ccc(Br)cc1	0.51	4	-1	20	-2
CC1(C)CC(=O)C2=C(C1)Oc1ncn(Cc3ccco3)c(=N)c1C2c1ccccc1 (stereo not given)	2.1	10	2	34*	-10
O=C(NC(NNc1ccc([N+](=O)[O-])cc1)(C(F)(F)F)C(F)(F)F)c1ccccc1Cl	-8.5*	-6	1	44*	6
Clc1ccc2ncc(-c3nnnn3-c3ccccc3)c(-c3ccccc3)c2c1	-1.2	2	11	36*	-2
O=C1CC(N2CCC(c3nc4ccccc4s3)CC2)C(=O)N1 (stereo not given)	-0.17	5	-1	9	-3
Cn1c(C(=O)N2CCCCCC2)cc2c(=O)n(C)c3ccccc3c21	0.4	/	-7	9	/
N#C/C(=C/c1ccc2c(c1)OCO2)C(=O)NCCc1c[nH]c2ccccc12	-0.87	14	8	36*	-18
CCCCNC(=S)NC(=O)c1ccc([N+](=O)[O-])cc1	-0.61	-8	12	12	10
COc1ccccc1-c1cc(C(=O)NCc2ccc(F)cc2)no1	-0.89	/	4	59*	/
C[C@@H](C(=O)N1CCN(C(=O)OC(C)(C)C)CC1)n1cc(CCCN=C(NC(=O)OC(C)(C)C)NC(=O)OC(C)(C)C)nn1	-0.98	/	/	/	/
Cc1cccc(NC(=O)C2CCCN2C(=O)OCC(C)C)c1C (stereo not given)	-0.015	-7	-3	35*	9
Cc1ccc(NC(=O)c2c(O)c3ccccc3n(C)c2=O)nc1	-1.2	/	-1	-9	/
Cc1cc2ncn(-c3ncnc4sc5c(c34)CCC(C)C5)c2cc1C (stereo not given)	/	-14	4	70*	17
C#CCOCCOCCOCCNc1nc(N2CCN(C(=O)C([C@@H](C)CC)n3cc(C(N)CO)nn3)CC2)nc(N2CCN(C(=O)[C@H](CCC(=O)O)n3cc(C(N)[C@H](C)CC)nn3)CC2)n1 (stereo not given in full)	0.012	/	/	/	/
Cc1nc(C(=O)N(C)C)nn1-c1ccc(Cl)cc1Cl	0.61	-9	-3	3	11
COc1ccc(N(CC(=O)Nc2cccc(SC)c2)S(C)(=O)=O)cc1	-4.8*	/	0	7	/
CN1CCN(C(=O)NC2CCCN2S(=O)(=O)c2ccc(Cl)cc2)CC1 (stereo not given)	/	-11	1	9	10
CC(C)C(=O)Nc1nnc(CCN2CCCCC2)s1	0.47	6	2	-4	-5
O=c1c(/C=C(\O)c2ccccc2)nc2ccccc2n1-c1ccccc1	0.0067	-2	-10	30*	1
COCCCNS(=O)(=O)c1ccc2c3c(cccc13)C(=O)S2	-0.47	-4	6	15	9
COc1ccc(-c2nc3ccc(N4CCCC4)cc3c(=O)[nH]2)cc1OC	/	-13	6	13	14
Cc1c(C(=O)NCc2cccnc2)oc2ccc(S(=O)(=O)N3CCCCCC3)cc12	-0.68	/	-1	42*	/
O=C(Nc1ccc(Cl)c(Cl)c1)c1ccncc1	0.87	-12	-2	3	11
SMILES	Cav3 T inh	sEH act	PostGolgi yeast	PostGolgi ctrl	sEH inh
CCCCSc1nc(NCc2ccco2)c2c3c(sc2n1)COC(C)(C)C3	-5.7*	16	-2	10	-14
C=C1CCN(c2ccc(C(=O)NCc3ccc(OC)cc3)cc2[N+](=O)[O-])CC1	-2.3	/	/	/	/
Cc1cc(Cl)c(S(=O)(=O)Nc2ccc3c(c2)OCO3)cc1OCC(=O)NC1CCCCC1	-4.2*	0	6	9	-1
CCOc1ccc2nc(NC(=O)CSc3nnnn3C3CCCCC3)sc2c1	-1.7	6	16	42*	-8
Cn1c(SCC(=O)NCc2ccc3c(c2)OCO3)nnc1-c1cccs1	0.5	/	6	6	/
O=C(CSc1nn(-c2ccc(Cl)cc2)c(=S)s1)N1CCN(C(=O)c2ccco2)CC1	-1.6	/	-42	52*	/
CCCCC1=CC2=CC(=O)C(C)(OC(=O)CC)C(=O)C2=CN1CCc1ccc(Br)cc1 (stereo not given)	0.1	/	/	/	/
Cc1ccc(OCC(=O)N2CCN(C(=O)Cc3ccccc3)CC2)cc1	0.44	6	3	31*	-8
Cc1cc(C)c2c(-n3cccc3)c(C(=O)NNS(=O)(=O)c3ccccc3)sc2n1	-1.5	2	2	22	1
Nc1c(C(=O)Nc2ccccc2F)sc2nc(Cc3ccccc3)cc(C(F)(F)F)c12	-3.4*	18	18	-4	-17
C/C(CC(=O)Nc1ccccc1[N+](=O)[O-])=N\NC(=O)COc1ccccc1C	0.19	-10	-1	5	12
CN1C(C(=O)NCc2cccc(C(F)(F)F)c2)CC2Cn3c(nc4cc(Cl)c(Cl)cc43)C21 (stereo not given)	-0.44	/	/	/	/
C=CCn1c(SCc2ccc(C(=O)Nc3ccccc3)cc2)nnc1-c1ccccc1	0.85	-17	11	29	18
Cc1ccc(Cn2c(C(C)Nc3nc(-c4ccc(F)cc4)cs3)nc3cc(C(F)(F)F)ccc32)cc1 (stereo not given)	0.4	/	/	/	/
COc1ccc(OC)c(NC(=O)C2CCN(c3nc(C)cc(C)n3)CC2)c1	-0.57	8	1	37*	-8
O=C(CN1CCCC1)Nc1ccc(NC(=O)Nc2ccccc2)cc1	-1.5	-15	10	4	14
O=S(=O)(NCCSc1ccccc1)c1ccc(F)cc1	-5.7*	-4	8	19	5
COc1cccc(N2C(=O)N(c3ccccc3Cl)C3CS(=O)(=O)CC32)c1 (stereo not given)	0.73	-9	0	-2	4
CCC1CCc2c(c3ccccc3[nH]c2=O)O1 (stereo not given)	/	-11	-13	30*	11
Cc1cc(C)cc(N(C(C)C(=O)NCCC2=CCCCC2)S(C)(=O)=O)c1 (stereo not given)	0.024	2	-8	14	1
CN1CCN(c2nc(-c3ccco3)cc(C(F)(F)F)n2)CC1	0.052	5	9	1	-5
O=C(c1csc2ccccc12)N1CCN(c2ccc(Cl)c(Cl)c2)CC1	-0.15	2	18	36*	-1
COC(=O)C1=C(C(=O)OC)[C@@H]2N(Cc3ccccc3)c3ccccc3[C@@]23C[C@@H](C(=O)OC)N(C(=O)NC(C)(C)C)C3=N1	-2.4	/	/	/	/
O=C(CN1CCN(Cc2ccccc2)CC1)Nc1cccc(C(F)(F)F)c1	-6.6*	15	3	3	-16
O=C(CSc1nnc(CNC(=O)c2cccs2)o1)NC1CCCC1	-0.056	1	-2	2	2
O=C(CCS(=O)(=O)c1cccc2nsnc12)NC1CCCCC1	0.85	-8	9	-7	5
COc1ccc(CCNC(=O)C(=O)NCc2ccc(C)cc2)cc1OC	-0.064	-8	-1	-5	11
CC1CC(C)CN(c2ncc3c(n2)CC(c2ccccc2Cl)CC3=O)C1 (stereo not given)	-1.4	-5	-4	31*	4
Cc1c(Cl)cccc1NC(=O)c1nc(C)n(-c2cc(OC(C)C)c(Cl)cc2Cl)n1	-12*	-14	6	30*	15
Cc1cc(OC(C)C(=O)N/N=C/CC(C)c2ccccc2)ccc1Cl (stereo not given)	-6.5*	-4	-7	-2	7
